Experimental data taken from ChEMBL document CHEMBL4513216, “Probing the Open Global Health Chemical Diversity Library for Multistage-Active Starting Points for Next-Generation Antimalarials” (ACS Infect Dis, 2020).
Screen size: about 68,000 compounds; about 2,700 (4%) showed an effect of 50% or more. Shown is part of a subset that was picked to be rich in strong results.

System: Plasmodium berghei
Experiment: Screen against P. berghei liver stage (PbLuc), transformed with Luciferase, at 2uM
Format: functional, HepG2
Details: tested at 2 uM

Going from Cc1c[nH]cc1C(=O)N1CCN(CCc2cccs2)CC1 to CC(C)c1sc(Cl)nc1C(=O)N1CCN(c2ccccn2)CC1, the INHIBITION rises from -14.3% to 20.42%.

Compared with Cc1ccc(OCC(C)NS(C)(=O)=O)cc1 (stereo not given), COc1ccc(OCC(C)NS(C)(=O)=O)cc1 (stereo not given) is lower in INHIBITION: 41.84% for the first, 37.05% for the second.

Compared with Cc1ccc(OCC(C)NS(C)(=O)=O)cc1C (stereo not given), Cc1ccc(S(=O)(=O)N2CCC(Oc3ccccn3)CC2)c(C)c1 is higher in INHIBITION: 52.85% for the first, 56.24% for the second.

First: Cc1ncc(S(C)(=O)=O)c(N(C)CCCc2cnn(C)c2)n1
Second: c1ccc(CCN2CCCC(c3ccnc4nccn34)C2)cc1 (stereo not given)
The INHIBITION of the first is lower: 13.95% for the first, 32.74% for the second.

Compared with CNC(=O)[C@@H]1COC[C@H]2CN(C(=O)c3ccc(OC)cc3)C[C@H]21, CCc1ccc(C(=O)N2C[C@@H]3COC[C@@H](C(=O)NC)[C@@H]3C2)cc1 is lower in INHIBITION: 51.36% for the first, -10.98% for the second.

Going from CNC(=O)[C@@H]1COC[C@H]2CN(C(=O)c3cccc(OC)c3)C[C@H]21 to COc1ccc(C2(C(=O)N3C[C@@H](C(=O)O)[C@H](C(C)C)C3)CC2)cc1, the INHIBITION rises from 11.6% to 17.2%.

Compared with c1cnn(C2CN(Cc3nc(-c4ccsc4)no3)C2)c1, Cc1cnn(C2CN(Cc3nc(-c4ccsc4)no3)C2)c1 is higher in INHIBITION: -5.2% for the first, 56.02% for the second.

First: Cc1ccc(-c2noc(CN3CC(n4cc(C)cn4)C3)n2)cc1
Second: Cc1ccc(S(=O)(=O)N2CCC(Oc3cccnn3)CC2)c(C)c1
The INHIBITION of the first is lower: -21.39% for the first, 71.06% for the second.

Compared with COCC1CN(C(=O)CC2Cc3ccccc3C2)Cc2c1cnn2C (stereo not given), COCC1CN(C(=O)Cc2cccs2)Cc2c1cnn2C (stereo not given) is lower in INHIBITION: 56.25% for the first, -41.11% for the second.

Going from COCC1CN(C(=O)c2ccnnc2)Cc2c1cnn2C (stereo not given) to O=C(c1ccoc1)N1CCn2cnc(COCC3CC3)c2C1, the INHIBITION rises from 6.57% to 41.79%.

Compared with COc1ccccc1S(=O)(=O)N1CCC(Oc2cccnn2)CC1, O=S(=O)(c1ccccc1F)N1CCC(Oc2cccnn2)CC1 is higher in INHIBITION: 33.61% for the first, 51.31% for the second.

Going from Cc1noc(C)c1S(=O)(=O)N1CCC(Oc2ccccn2)CC1 to Cc1noc(C)c1S(=O)(=O)N1CCC(Oc2cccnn2)CC1, the INHIBITION falls from -11.22% to -12.23%.

Going from CN(C)S(=O)(=O)N1CCC(Oc2cccnn2)CC1 to CN(C)S(=O)(=O)N1CCC(Oc2ccccn2)CC1, the INHIBITION falls from 20.38% to -19.47%.

First: COC(=O)c1sccc1S(=O)(=O)N1CCC(Oc2cccnn2)CC1
Second: COc1ncnc2c1CCN(C(=O)NCc1cccnc1)CC2
The INHIBITION of the first is lower: 23.42% for the first, 46.02% for the second.

First: O=C(NCCCn1cccn1)N1CCCC1c1cccs1 (stereo not given)
Second: O=C(NCCc1ccncc1)C1CCN(Cc2ccco2)CC1
The INHIBITION of the first is lower: -13.45% for the first, -0.55% for the second.

First: CCc1cc2c(N3CCCC(c4cc(C(N)=O)[nH]n4)C3)ncnc2s1 (stereo not given)
Second: CCc1nc(CN2CCCN(Cc3noc(C4CC4)n3)CC2)cs1
The INHIBITION of the first is lower: -126.83% for the first, -17.17% for the second.

Compared with Cc1cnc(C(=O)N2CCc3c(nc(-c4ccncc4)[nH]c3=O)C2)cn1, CC(C)c1nnc2n1CCN(C(=O)c1ccc3cc[nH]c3c1)C2 is higher in INHIBITION: 10.63% for the first, 45.92% for the second.

Going from CNC(=O)C(C)(C)N1CCC[C@H]1C(=O)NC1CC1 to Cc1c(C2CC2)n[nH]c1NC(=O)C1CCCN(C(=O)NCC(C)C)C1 (stereo not given), the INHIBITION falls from 24.91% to -7.81%.

Compared with CC(C)[C@@H]1CN(C(=O)C2(c3ccccc3)CCN(C)CC2)C[C@H]1C(=O)O, CC(C)[C@@H]1CN(C(=O)C2(c3ccccc3)CC2)C[C@H]1C(=O)O is higher in INHIBITION: 31.51% for the first, 69.67% for the second.

Going from CCN(c1ccc(C(=O)N2CCCC(C)C2)cc1)S(=O)(=O)CC (stereo not given) to CCS(=O)(=O)N(C)c1ccc(C(=O)N2CCCC(C)C2)cc1 (stereo not given), the INHIBITION rises from -2.82% to 62.77%.

Going from CCN(c1ccc(C(=O)N2CCC(C)CC2)cc1)S(=O)(=O)CC to CCCc1ccc(C(=O)N2CCn3c(nnc3C(C)C)C2)cc1, the INHIBITION rises from 9.63% to 15.08%.

Going from CN1CCN(C(=O)C2(S(C)(=O)=O)CCCC2)Cc2ccccc21 to CN1CCN(C(=O)C2(NC(N)=O)CCCCC2)Cc2ccccc21, the INHIBITION rises from -21.76% to 50.61%.

First: NC(=O)NC1(C(=O)N2CCc3c(Cl)cccc3C2)CCCCC1
Second: CN1CC(C(=O)NC2(c3ccc(Cl)cc3)CCOCC2)CC1=O (stereo not given)
The INHIBITION of the first is higher: 42.2% for the first, 3% for the second.

First: O=C(CC1CC1)N[C@@H]1CN(Cc2ccccn2)C[C@@H]2CCCO[C@@H]21
Second: CN(C)C(=O)COCC1CN(Cc2ccco2)Cc2ncn(C)c21 (stereo not given)
The INHIBITION of the first is higher: -5.84% for the first, -45.9% for the second.

First: Cc1csc(C(=O)N2CCC3(CC(N(C)c4ccncn4)C3)C2)c1 (stereo not given)
Second: CC(C)c1nnc2n1CCN(C(=O)c1ccc3c(c1)CCC3)C2
The INHIBITION of the first is lower: -18.68% for the first, 9.17% for the second.

Compared with CN(CC(O)C1CC1)C(=O)Nc1ccc(F)c(-n2cccc2)c1 (stereo not given), CC(C)c1nnc2n1CCN(C(=O)c1ccc(Cn3cccc3)cc1)C2 is lower in INHIBITION: 42.76% for the first, 15.08% for the second.

Compared with c1ccc(-c2nc(CCNCc3cccnc3)co2)cc1, O=C1Nc2ccccc2C12CCN(Cc1nccs1)CC2 is lower in INHIBITION: 30.88% for the first, 21.61% for the second.

Going from CS(=O)(=O)NCCC(=O)NC1(c2ccc(F)cc2)CCCC1 to CS(=O)(=O)NCCNC(=O)NC1(c2ccc(F)cc2)CCCC1, the INHIBITION rises from 5.17% to 52.3%.

First: CS(=O)(=O)NCCNC(=O)NC1(c2ccc(Cl)cc2)CCC1
Second: COCCNC(=O)Cn1cc(NC(=O)c2ccc(C(C)(C)C)cc2)cn1
The INHIBITION of the first is higher: 43.88% for the first, -38.81% for the second.

Compared with CN(C)CCOCc1nnc2n1CCN(Cc1ccsc1)C2, CC(C)c1nnc2n1CCN(C(=O)c1ccc(CN(C)C)cc1)C2 is higher in INHIBITION: 20.2% for the first, 50.72% for the second.

Going from CCc1cc(NC(=O)C2CCCN(C(=O)NCC(C)C)C2)[nH]n1 (stereo not given) to Cc1n[nH]c(C)c1NC(=O)C1CCCN(C(=O)NCC(C)C)C1 (stereo not given), the INHIBITION rises from 6.62% to 52.95%.

Compared with CC(C)c1nc(CS(=O)(=O)Cc2noc(C3CC3)n2)cs1, CCc1nc(CS(=O)(=O)Cc2noc(C3CC3)n2)cs1 is lower in INHIBITION: 53.12% for the first, -18.58% for the second.

CC(C)c1nnc2n1CCN(C(=O)c1ccc3c(c1)COC3)C2 was tested, and the INHIBITION was 57.75%.
